Assay results as given in PubChem BioAssay (Tox21).
Several values for one entry are separate records, joined by “and”; a condition that tells them apart may be missing. Equal entries are not always repeated. Inconclusive results are not listed. A structure can be active in one record and inactive in another. Activity calls are given as the source filed them. Unless noted, calls follow the shape of the dose curve; as a rule, active = well fitted curve in the direction sought with a large enough effect in the repeat runs; inconclusive = weak or mixed curves; inactive = no such curve, though single readings can be large; an effect the other way counts as inactive or inconclusive.

Key:
[1] = qHTS assay to identify small molecule HDAC inhibitors (AID 1259364); also: nearly all actives have a fitted effect of over 45% in size; also: potency is read from the fitted curve at half-maximal effect
How it was run: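 Wild-type HCT-116 cells were plated overnight, exposed to compounds for 2 h at 37 °C, then given HDAC-Glo class I/II luminogenic reagent for 30 min at room temperature before luminescence was read.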

[2] = qHTS assay to identify small molecule HDAC inhibitors - cell viability counter screen (AID 1259365); also: series mostly up to about 92 µM; nearly all actives have a fitted effect of over 50% in size
How it was run: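 Following a 2hr exposure of overnight-plated wild-type HCT-116 cells to DMSO-delivered compounds, CellTiter-Glo was added and luminescence recorded after 30min at room temperature.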

[3] = qHTS assay to identify small molecule agonists of the sonic hedgehog signaling (Shh) pathway - cell viability counter screen (AID 1259366); also: nearly all actives have a fitted effect of over 50% in size
How it was run: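 After a 4hr attachment at 37C, NIH/3T3 cells bearing an integrated Gli1-driven luciferase reporter were dosed with compounds. Treatment lasted 24hr, with the final hour including CellTiter-Fluor for a fluorescence viability measurement.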

[4] = qHTS assay to identify small molecule antagonists of the sonic hedgehog signaling (Shh) pathway - cell viability counter screen (AID 1259367); also: nearly all actives have a fitted effect of over 55% in size
How it was run: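 NIH/3T3-derived Gli1-Luc reporter cells (2,000 per well) rested 4 hr at 37 C, then received DMSO compounds plus conditioned medium. After 23 hr of treatment, CellTiter-Fluor was added for 1 hr at 37C and fluorescence read.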

[5] = qHTS assay to identify small molecule agonists of the sonic hedgehog signaling (Shh) pathway (AID 1259368; calls by dose curve; also: series mostly up to about 92 µM; nearly all actives have a fitted effect of over 15% in size)
How it was run: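 NIH/3T3-derived 3T3Gli1-Luc cells carrying a stably integrated Gli1 response element–firefly luciferase reporter were plated, left 4 hr at 37 C, then given compounds in DMSO for 24 hr. Luminescence was read 30 min after adding luciferase reagent.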

[6] = qHTS assay to identify small molecule antagonists of the sonic hedgehog signaling (Shh) pathway (AID 1259369; calls by dose curve; also: nearly all actives have a fitted effect of over 45% in size; also: potency is read from the fitted curve at half-maximal effect)
How it was run: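 NIH/3T3-derived 3T3Gli1-Luc cells with stably integrated Gli1-Luc reporter were preincubated 4hr at 37 C, then given compounds in DMSO plus Shh conditioned medium and incubated 24hr. Firefly luciferase luminescence read after 30min reagent at room temperature.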

[7] = qHTS assay to identify small molecule phospholipidosis (PLD) inducers (AID 1259344; active = well fitted curve in the direction sought with a large enough effect; an effect the other way counts as inactive or inconclusive)
How it was run: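 HepG2 cells on collagen I, attached 4 h at 37 C, were co-treated with compound and LipidTOX Red dye for 24 h at 37 C, then fixed with paraformaldehyde plus Hoechst 33342 and imaged by high-content microscopy for phospholipid accumulation.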

[8] = biological target: Estrogen receptor beta (Homo sapiens) (UniProt Q92731); assay: qHTS assay to identify small molecule agonists of the estrogen receptor beta (ER-beta) signaling pathway (AID 1259377; active = well fitted activation curve with a large enough effect in the signal ratio in the repeat runs, not every such curve was filed as active; the % refers to the signal ratio; also: potency is read from the fitted curve at half-maximal effect)
Sequence of Estrogen receptor beta (Homo sapiens) (Q92731 whole entry, looked up): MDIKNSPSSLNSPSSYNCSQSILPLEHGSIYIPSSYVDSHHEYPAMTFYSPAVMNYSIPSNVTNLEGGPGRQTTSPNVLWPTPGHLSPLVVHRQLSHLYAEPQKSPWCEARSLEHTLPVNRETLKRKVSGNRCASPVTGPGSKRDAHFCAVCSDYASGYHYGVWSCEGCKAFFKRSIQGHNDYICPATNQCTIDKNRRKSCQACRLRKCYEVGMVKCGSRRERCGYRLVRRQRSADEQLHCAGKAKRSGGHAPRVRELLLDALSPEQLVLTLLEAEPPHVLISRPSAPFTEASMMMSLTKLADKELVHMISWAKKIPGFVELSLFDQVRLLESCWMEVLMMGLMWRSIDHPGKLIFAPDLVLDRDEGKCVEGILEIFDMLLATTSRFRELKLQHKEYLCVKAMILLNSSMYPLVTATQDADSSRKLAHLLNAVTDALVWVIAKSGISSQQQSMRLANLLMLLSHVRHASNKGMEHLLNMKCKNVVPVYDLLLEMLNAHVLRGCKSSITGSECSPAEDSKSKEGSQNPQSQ
How it was run: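 In HEK293T cells bearing a UAS-beta-lactamase reporter under ER-beta control, DMSO-delivered compounds were incubated for 16 hr at 37C. Activity was detected as fluorescence 2 hours after LiveBLAzer B/G FRET substrate addition.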

[9] = biological target: Estrogen receptor beta (Homo sapiens) (UniProt Q92731); assay: qHTS assay to identify small molecule antagonists of the estrogen receptor beta (ER-beta) signaling pathway (AID 1259378; active = well fitted inhibition curve with a large enough effect in the signal ratio in the repeat runs, not every such curve was filed as active; the % refers to the signal ratio)
How it was run: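 ER-beta-UAS-bla HEK293T (GripTite) cells in 2% charcoal-stripped FBS medium were preincubated 6 hr at 37C, dosed with compound, then stimulated with 1 nM E2 (final) for 16 hr; beta-lactamase reporter read by B/G FRET fluorescence after 2 hr substrate loading.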
% is scaled to controls: 0 for no effect and ±100 for the full control effect.

Nc1ccc(Cc2ccc(N)cc2)cc1
inactive: Potency [1] | outcome [2] | Potency [3] | Potency [4] | outcome [5] | Potency [6]

O=c1ccc(=O)[nH][nH]1
inactive: Potency [1] | outcome [2] | Potency [3] | Potency [4] | outcome [5] | Potency [6]

CN(C)[C@@H]1C(=O)C(C(N)=O)=C(O)[C@@]2(O)C(=O)C3=C(O)c4c(O)cccc4[C@@](C)(O)[C@H]3C[C@@H]12
inactive: outcome [7] | Potency [1] | Potency [3] | Potency [4] | outcome [5] | Potency [6] | Potency [8] | outcome [9]

CN(C)N=O
inactive: Potency [1] | Potency [3] | Potency [4] | outcome [5] | Potency [6] | Potency [8] | outcome [9]

CCC(C)(CC)c1cc(NC(=O)c2c(OC)cccc2OC)on1
inactive: Potency [1] | outcome [2] | Potency [3] | Potency [4] | outcome [5] | Potency [8]
active: Potency [6] 6.88 µM

CCCCCCCCCCCC#N
inactive: Potency [1] | Potency [3] | Potency [4] | outcome [5] | Potency [6] | Potency [8] | outcome [9]

OCCN(CCO)CCO
inactive: PLD induction [7] 10.3% [at 7.66 µM] | Potency [1] | outcome [2] | Potency [3] | Potency [4] | outcome [5] | Potency [6]

c1ccc2c(c1)oc1ccccc12
inactive: Potency [1] | outcome [2] | Potency [3] | Potency [4] | outcome [5] | Potency [6] | Potency [8] | outcome [9]

O=S(=O)(c1ccc(Cl)cc1)c1cc(Cl)c(Cl)cc1Cl
inactive: Potency [1] | Potency [3] | Potency [4] | outcome [5] | Potency [8] | outcome [9]

C#CC(C)(C)NC(=O)c1cc(Cl)cc(Cl)c1
inactive: Potency [1] | outcome [2] | Potency [3] | Potency [4] | outcome [5] | Potency [6]

C[C@]12CC[C@H]3[C@@H](CC[C@@]45O[C@@H]4C(O)=C(C#N)C[C@]35C)[C@@H]1CC[C@@H]2O
inactive: outcome [7] | Potency [1] | outcome [2] | Potency [3] | Potency [4] | outcome [5] | outcome [9]
active: Potency [6] 27.3 µM and 13.3 µM

CCOP(=S)(OCC)SCCSCC
inactive: Potency [1] | Potency [3] | Potency [4] | outcome [5] | Potency [6] | Potency [8] | outcome [9]

CC1OC(C)OC(C)O1 (configuration not stated)
inactive: outcome [7] | Potency [1] | outcome [2] | Potency [3] | Potency [4] | outcome [5] | Potency [6] | Potency [8] | outcome [9]

Clc1ccccc1Cl
inactive: outcome [7] | Potency [1] | outcome [2] | Potency [3] | Potency [4] | outcome [5] | Potency [6] | Potency [8] | outcome [9]

CCN(CC)CCO
inactive: Potency [1] | outcome [2] | Potency [3] | Potency [4] | outcome [5] | Potency [6] | Potency [8] | outcome [9]

CC(C)(C)C(O)(CCc1ccc(Cl)cc1)Cn1cncn1 (configuration not stated)
inactive: Potency [1] | outcome [2] | Potency [3] | Potency [4] | outcome [5]

CCNc1nc(NC(C)C)nc(SC)n1
inactive: Potency [1] | outcome [2] | Potency [3] | Potency [4] | outcome [5] | Potency [6] | Potency [8] | outcome [9]

CCc1cccc(C)c1N(C(=O)CCl)C(C)COC (configuration not stated)
inactive: Potency [1] | Potency [3] | Potency [4] | outcome [5] | Potency [6] | Potency [8]

COC(=O)c1ccccc1N
inactive: Potency [1] | outcome [2] | Potency [3] | Potency [4] | outcome [5] | Potency [6] | Potency [8] | outcome [9]

CC(NC(C)(C)C)C(=O)c1cccc(Cl)c1 (configuration not stated)
inactive: outcome [7] | Potency [1] | outcome [2] | Potency [3] | Potency [4] | outcome [5] | Potency [6] | outcome [9]

NCC(O)c1ccc(O)cc1 (configuration not stated)
inactive: outcome [7] | Potency [1] | outcome [2] | Potency [3] | Potency [4] | outcome [5] | Potency [6] | Potency [8] | outcome [9]

O=c1[nH]c(=O)[nH]c(=O)[nH]1
inactive: Potency [1] | outcome [2] | Potency [3] | Potency [4] | outcome [5] | Potency [6] | Potency [8] | outcome [9]

c1ccc2c(c1)Oc1ccccc1O2
inactive: Potency [1] | outcome [2] | Potency [3] | Potency [4] | outcome [5] | Potency [6]

CC(C)(C)OOC(=O)c1ccccc1
61.2 µM (active) and inactive: Potency [8]
inactive: Potency [1] | outcome [2] | Potency [3] | Potency [4] | outcome [5] | Potency [6] | outcome [9]

O=[N+]([O-])c1ccc(Oc2ccc(Cl)cc2Cl)cc1
inactive: Potency [1] | outcome [2] | Potency [3] | Potency [4] | outcome [5] | Potency [6] | outcome [9]
61.4 µM (active) and inactive: Potency [8]

CCCC1COC(Cn2cncn2)(c2ccc(Cl)cc2Cl)O1 (configuration not stated)
active: Potency [6] 27.8 µM
inactive: Potency [1] | Potency [3] | Potency [4] | outcome [5]

OC(O)C(Cl)(Cl)Cl
inactive: outcome [7] | Potency [1] | Potency [3] | Potency [4] | outcome [5] | Potency [6] | Potency [8] | outcome [9]

Oc1ccccc1Cl
inactive: Potency [1] | Potency [3] | Potency [4] | outcome [5] | Potency [6]

C=CCO
inactive: outcome [2] | Potency [3] | Potency [4] | outcome [5] | Potency [6]
28.5 µM (active) and inactive: Potency [1]

Clc1cccc(Cl)c1Cl
inactive: Potency [1] | Potency [3] | Potency [4] | outcome [5] | Potency [6]
